Reference: paper PMC7862700, “An all-to-all approach to the identification of sequence-specific readers for epigenetic DNA modifications on cytosine”

target: T1, FEV (Homo sapiens, UniProt Q99581 1-238); experiment: DAPPL (digital affinity profiling via proximity ligation, sequencing); 10 mM Tris-HCl pH 7.5, 50 mM NaCl, 1 mM DTT, 4% glycerol, room temperature, 30 min; GST-TFs on glutathione beads, 16-mer random dsDNA library, 0.1% formaldehyde crosslink after washing; high values mean tight binding; details: protein: recombinant; tags: N-terminal GST; dsDNA, one strand shown
T1 sequence: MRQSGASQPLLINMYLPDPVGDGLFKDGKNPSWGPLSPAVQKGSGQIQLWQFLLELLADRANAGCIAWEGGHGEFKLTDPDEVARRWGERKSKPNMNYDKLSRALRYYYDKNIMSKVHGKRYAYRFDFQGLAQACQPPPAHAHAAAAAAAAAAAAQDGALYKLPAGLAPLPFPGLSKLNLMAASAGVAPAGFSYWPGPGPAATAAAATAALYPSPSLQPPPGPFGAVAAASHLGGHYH
Summary of the method: (§1)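 Human transcription factors fused to GST were expressed in yeast, captured on glutathione beads, given DNA barcodes and pooled with a GST-only negative control. Pools were incubated with 200 nmole of a 16-mer random double-stranded DNA library in Tris/NaCl/DTT/glycerol buffer at room temperature for 30 min. They were then washed, crosslinked with 0.1% formaldehyde, proximity-ligated (BsaI/T4 ligase, 1 h, 37 °C), PCR-amplified and sequenced on an Illumina NextSeq500. Binding signal is each 6-mer's read frequency for a factor divided by its frequency for the GST control.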

How did the binding signal turn out when ACCTAG was run?
The binding signal was 1.03 fold enrichment (6-mer frequency, TF over GST control).

Which binding signal does the source give for TGGATA here?
The binding signal was 1.03 fold enrichment (6-mer frequency, TF over GST control).

Which binding signal does the source give for ATAAGA here?
Its binding signal is 1.01 fold enrichment (6-mer frequency, TF over GST control).

With GCTAGT as the sequence, how does the binding signal read?
Its binding signal is 1.03 fold enrichment (6-mer frequency, TF over GST control).

Which binding signal does the source give for TAAGGG here?
Its binding signal is 1 fold enrichment (6-mer frequency, TF over GST control).

How did the binding signal turn out when CTTAAG was run?
The binding signal was 1.05 fold enrichment (6-mer frequency, TF over GST control).

With TAAAGG as the sequence, how does the binding signal read?
Its binding signal is 1.02 fold enrichment (6-mer frequency, TF over GST control).

For GCCCGA, which binding signal is on record?
The binding signal was 1.07 fold enrichment (6-mer frequency, TF over GST control).

For GTTCGC, which binding signal is on record?
The binding signal was 1.06 fold enrichment (6-mer frequency, TF over GST control).

How did the binding signal turn out when TTAGAT was run?
Its binding signal is 1.01 fold enrichment (6-mer frequency, TF over GST control).

Which binding signal does the source give for TTGCCA here?
Its binding signal is 1.11 fold enrichment (6-mer frequency, TF over GST control).

For TTAAGA, which binding signal is on record?
Its binding signal is 1.01 fold enrichment (6-mer frequency, TF over GST control).

GCTGGT was tested. Which binding signal did it give?
Its binding signal is 1.1 fold enrichment (6-mer frequency, TF over GST control).

Which binding signal does the source give for CGTTTA here?
Its binding signal is 1.09 fold enrichment (6-mer frequency, TF over GST control).

CGTCTG was tested. Which binding signal did it give?
Its binding signal is 1.03 fold enrichment (6-mer frequency, TF over GST control).

With TAAGCA as the sequence, how does the binding signal read?
Its binding signal is 1.04 fold enrichment (6-mer frequency, TF over GST control).

target: HSF1 (Homo sapiens, UniProt Q00613 1-529); experiment: as above; details: protein: recombinant; tags: N-terminal GST; chain copies: 3; dsDNA, one strand shown
Summary of the method: as §1

Chain of HSF1 (Q00613 whole entry): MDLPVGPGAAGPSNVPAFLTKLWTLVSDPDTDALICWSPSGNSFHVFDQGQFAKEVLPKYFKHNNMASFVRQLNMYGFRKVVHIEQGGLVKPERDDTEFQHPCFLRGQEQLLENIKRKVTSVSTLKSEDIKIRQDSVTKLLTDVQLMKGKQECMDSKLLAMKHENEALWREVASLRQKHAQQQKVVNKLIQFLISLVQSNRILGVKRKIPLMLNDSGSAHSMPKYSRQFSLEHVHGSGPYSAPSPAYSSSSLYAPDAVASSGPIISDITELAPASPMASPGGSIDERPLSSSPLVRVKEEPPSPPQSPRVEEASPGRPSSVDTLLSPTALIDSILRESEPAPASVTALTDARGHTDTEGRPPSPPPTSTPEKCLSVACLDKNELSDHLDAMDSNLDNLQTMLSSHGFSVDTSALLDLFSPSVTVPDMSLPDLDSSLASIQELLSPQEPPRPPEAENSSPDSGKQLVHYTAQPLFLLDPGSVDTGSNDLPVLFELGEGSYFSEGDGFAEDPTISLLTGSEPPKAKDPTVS

How did the binding signal turn out when ACCTAG was run?
Its binding signal is 1.21 fold enrichment (6-mer frequency, TF over GST control).

For GCTAAG, which binding signal is on record?
The binding signal was 1.13 fold enrichment (6-mer frequency, TF over GST control).

How did the binding signal turn out when GATTTA was run?
Its binding signal is 1.54 fold enrichment (6-mer frequency, TF over GST control).

How did the binding signal turn out when TGGATA was run?
The binding signal was 1.2 fold enrichment (6-mer frequency, TF over GST control).

For ATAAGA, which binding signal is on record?
Its binding signal is 1.54 fold enrichment (6-mer frequency, TF over GST control).

With CTAGAA as the sequence, how does the binding signal read?
Its binding signal is 6.29 fold enrichment (6-mer frequency, TF over GST control).

How did the binding signal turn out when TGAATC was run?
The binding signal was 1.03 fold enrichment (6-mer frequency, TF over GST control).

With GTAAGC as the sequence, how does the binding signal read?
Its binding signal is 1.04 fold enrichment (6-mer frequency, TF over GST control).

How did the binding signal turn out when GATCTA was run?
Its binding signal is 1.41 fold enrichment (6-mer frequency, TF over GST control).

With GCTAGT as the sequence, how does the binding signal read?
The binding signal was 1.12 fold enrichment (6-mer frequency, TF over GST control).

AGATCT was tested. Which binding signal did it give?
Its binding signal is 1.47 fold enrichment (6-mer frequency, TF over GST control).

How did the binding signal turn out when AGCTAG was run?
Its binding signal is 1.21 fold enrichment (6-mer frequency, TF over GST control).

For TAAGGG, which binding signal is on record?
Its binding signal is 1.12 fold enrichment (6-mer frequency, TF over GST control).

How did the binding signal turn out when CTTAAG was run?
Its binding signal is 1.7 fold enrichment (6-mer frequency, TF over GST control).

TAAAGG was tested. Which binding signal did it give?
Its binding signal is 1.15 fold enrichment (6-mer frequency, TF over GST control).

For AGTCTC, which binding signal is on record?
The binding signal was 1 fold enrichment (6-mer frequency, TF over GST control).

For TGAAGA, which binding signal is on record?
Its binding signal is 1.09 fold enrichment (6-mer frequency, TF over GST control).

How did the binding signal turn out when TGATTA was run?
Its binding signal is 1.58 fold enrichment (6-mer frequency, TF over GST control).

For TAGATA, which binding signal is on record?
Its binding signal is 1.46 fold enrichment (6-mer frequency, TF over GST control).

For TCGAGC, which binding signal is on record?
The binding signal was 1.46 fold enrichment (6-mer frequency, TF over GST control).

CCCCAG was tested. Which binding signal did it give?
Its binding signal is 1.03 fold enrichment (6-mer frequency, TF over GST control).

How did the binding signal turn out when TGATAG was run?
The binding signal was 1.02 fold enrichment (6-mer frequency, TF over GST control).

With GCCCGA as the sequence, how does the binding signal read?
The binding signal was 1.1 fold enrichment (6-mer frequency, TF over GST control).

GTTCGC was tested. Which binding signal did it give?
The binding signal was 1.12 fold enrichment (6-mer frequency, TF over GST control).

How did the binding signal turn out when GGATCT was run?
Its binding signal is 1.07 fold enrichment (6-mer frequency, TF over GST control).

TTAGAT was tested. Which binding signal did it give?
Its binding signal is 1.49 fold enrichment (6-mer frequency, TF over GST control).

TTGCCA was tested. Which binding signal did it give?
Its binding signal is 1.01 fold enrichment (6-mer frequency, TF over GST control).

TCAATC was tested. Which binding signal did it give?
Its binding signal is 1.13 fold enrichment (6-mer frequency, TF over GST control).

For ATAAGT, which binding signal is on record?
The binding signal was 1.28 fold enrichment (6-mer frequency, TF over GST control).

With TCTAGA as the sequence, how does the binding signal read?
Its binding signal is 6.17 fold enrichment (6-mer frequency, TF over GST control).

CTAGCC was tested. Which binding signal did it give?
Its binding signal is 1.05 fold enrichment (6-mer frequency, TF over GST control).

Which binding signal does the source give for TAGACT here?
The binding signal was 1.32 fold enrichment (6-mer frequency, TF over GST control).

Which binding signal does the source give for TTAAGA here?
Its binding signal is 1.95 fold enrichment (6-mer frequency, TF over GST control).

Which binding signal does the source give for GCTGGT here?
The binding signal was 1.06 fold enrichment (6-mer frequency, TF over GST control).

For CGTTTA, which binding signal is on record?
Its binding signal is 1.06 fold enrichment (6-mer frequency, TF over GST control).

For GATCAA, which binding signal is on record?
Its binding signal is 1.25 fold enrichment (6-mer frequency, TF over GST control).

With CGTCTG as the sequence, how does the binding signal read?
The binding signal was 1.01 fold enrichment (6-mer frequency, TF over GST control).

TAAGCA was tested. Which binding signal did it give?
The binding signal was 1.29 fold enrichment (6-mer frequency, TF over GST control).

With CATGCG as the sequence, how does the binding signal read?
Its binding signal is 1.07 fold enrichment (6-mer frequency, TF over GST control).
